Results published in PubChem BioAssay AID1159580 (chemical genetic matrix, 2015).
Out of some 5,500 compounds screened, about 2,000 (36%) were called active. Not shown: some 18% with an inconclusive outcome. Rule as the data show it: active = normalized growth mostly below about 0.91 (no sharp cut-off); inconclusive = no clear call, values can overlap the other calls; inactive = mostly above about 0.92. This is one part of the list.

Assay: chemical genetic growth profiling, strain panel (AID 1159580);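 also: tested at 20 µM; growth read once vehicle control cultures reached saturation at 30 °C; 1 = growth at the plate median or of vehicle wells; lower values mean less growth of the strain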
Conditions: S. cerevisiae deletion strains, growth OD
[1] = locus YHR030C, strain SLT2, hits give low values
[2] = locus YJL187C, strain SWE1, hits give low values

Measured: normalized growth

CN(C)c1ccc(-c2n[nH]c(=O)c3ccccc23)cc1[N+](=O)[O-]
active: locus YEL061C, strain CIN8, hits give low values 0.907
inactive: locus YAL013W, strain DEP1, hits give low values 0.966 | locus YBR229C, strain ROT2, hits give low values 0.986 | locus YCL061C, strain MRC1, hits give low values 0.98 | locus YDL101C, strain DUN1, hits give low values 1 | locus YDR150W, strain NUM1, hits give low values 0.981 | locus YGR078C, strain PAC10, hits give low values 1 | [1] 0.875 | locus YHR087W, strain rtc3, hits give low values 0.982 | [2] 0.978 | locus YJR043C, strain POL32, hits give low values 0.963 | locus YJR075W, strain HOC1, hits give low values 0.99 | locus YKL190W, strain CNB1, hits give low values 1.01 | locus YLR039C, strain RIC1, hits give low values 1.09 | locus YLR058C, strain SHM2 (second series), hits give low values 0.994 | locus YLR085C, strain ARP6, hits give low values 0.882 | locus YLR262C, strain YPT6, hits give low values 1.08 | locus YML094W, strain GIM5, hits give low values 0.891 | locus YMR219W, strain ESC1, hits give low values 0.999 | locus YMR263W, strain SAP30, hits give low values 0.961 | locus YNL153C, strain GIM3, hits give low values 0.979 | locus YNL298W, strain CLA4 (second series), hits give low values 0.891 | locus YNL322C, strain KRE1, hits give low values 1.03 | locus YNR030W, strain Alg12, hits give low values 0.955 | locus YPL055C, strain LGE1, hits give low values 0.886 | locus YPL241C, strain CIN2, hits give low values 0.96 | locus YPR135W, strain CTF4, hits give low values 0.97

NC(=O)CS(=O)C(c1ccccc1)c1ccccc1 (stereo unspecified)
inactive: locus YAL021C, strain ccr4, hits give low values 1.01 | locus YAL026C, strain drs2, hits give low values 1.04 | locus YAL030W, strain snc1, hits give low values 1.02 | locus YBL061C, strain skt5, hits give low values 1.02 | locus YBR009C, strain hhf1, hits give low values 0.976 | locus YBR023C, strain chs3, hits give low values 1.03 | locus YBR171W, strain sec66, hits give low values 1.02 | locus YBR231C, strain swc5, hits give low values 1 | locus YBR279W, strain paf1, hits give low values 1.02 | locus YCL011C, strain gbp2, hits give low values 1.02 | locus YCL016C, strain dcc1, hits give low values 1.04 | locus YCL069W, strain vba3, hits give low values 0.998 | locus YCR088W, strain abp1, hits give low values 1.01 | locus YDL005C, strain med2, hits give low values 1.03 | locus YDL040C, strain nat1, hits give low values 0.998 | locus YDR001C, strain nth1, hits give low values 1 | locus YDR069C, strain doa4, hits give low values 1.02 | locus YDR137W, strain rgp1, hits give low values 1.05 | locus YDR159W, strain sac3, hits give low values 0.939 | locus YDR195W, strain ref2 0.981 | locus YDR297W, strain sur2, hits give low values 0.994 | locus YDR334W, strain swr1, hits give low values 1 | locus YDR335W, strain msn5, hits give low values 1.02 | locus YDR392W, strain spt3, hits give low values 0.968 | locus YEL003W, strain gim4, hits give low values 0.99 | locus YEL037C, strain rad23, hits give low values 1.01 | locus YEL061C, strain CIN8 (second series), hits give low values 1.01 | locus YER015W, strain faa2, hits give low values 1.01 | locus YER016W, strain bim1, hits give low values 1.02 | locus YER111C, strain swi4, hits give low values 1.01 | locus YER155C, strain BEM2 (second series), hits give low values 1.02 | locus YFR010W, strain ubp6, hits give low values 0.987 | locus YGL167C, strain pmr1, hits give low values 1 | locus YGL173C, strain kem1, hits give low values 1 | locus YGL227W, strain vid30, hits give low values 1.01 | locus YGL240W, strain doc1, hits give low values 1.01 | locus YGL253W, strain hxk2, hits give low values 1.03 | locus YHR013C, strain ard1, hits give low values 1.05 | locus YHR027C, strain rpn1, hits give low values 1.01 | [1] 1.04 | locus YHR079C, strain IRE1, hits give low values 1.04 | locus YHR142W, strain chs7, hits give low values 1.01 | locus YJL092W, strain hpr5, hits give low values 1 | locus YJL095W, strain BCK1 (second series), hits give low values 1.02 | locus YJL095W, strain BCK1, hits give low values 0.996 | locus YJL115W, strain asf1, hits give low values 1.01 | locus YJL129C, strain trk1, hits give low values 1.04 | locus YJL154C, strain vps35, hits give low values 1.01 | locus YJL164C, strain tpk1, hits give low values 0.988 | locus YJL166W, strain qcr8, hits give low values 0.982 | [2] 1.01 | locus YJR066W, strain TOR1, hits give low values 0.977 | locus YKL160W, strain elf1, hits give low values 1.05 | locus YKR026C, strain gcn3, hits give low values 1.01 | locus YKR091W, strain srl3, hits give low values 1.01 | locus YLL001W, strain dnm1, hits give low values 0.972 | locus YLL026W, hits give low values 1 | locus YLL041C, strain sdh2, hits give low values 1 | locus YLR027C, strain aat2, hits give low values 0.985 | locus YLR113W, strain HOG1, hits give low values 0.961 | locus YLR221C, strain rsa3, hits give low values 0.977 | locus YLR258W, strain gsy2, hits give low values 1.03 | locus YLR262C, strain YPT6 (second series), hits give low values 1.01 | locus YLR320W, strain mms22, hits give low values 0.958 | locus YLR342W, strain FKS1, hits give low values 1.02 | locus YLR357W, strain rsc2, hits give low values 0.997 | locus YLR370C, strain arc18, hits give low values 1.02 | locus YLR384C, strain iki3, hits give low values 1.02 | locus YML120C, strain ndi1, hits give low values 0.981 | locus YMR058W, strain fet3, hits give low values 1.02 | locus YMR125W, strain sto1, hits give low values 1.04 | locus YMR129W, hits give low values 1.01 | locus YMR205C, strain PFK2, hits give low values 1.01 | locus YMR231W, strain pep5, hits give low values 0.999 | locus YNL071W, strain lat1, hits give low values 1.02 | locus YNL183C, strain NPR1, hits give low values 0.958 | locus YNL209W, strain ssb2, hits give low values 1.01 | locus YNL248C, strain rpa49, hits give low values 1.04 | locus YNL322C, strain KRE1 (second series), hits give low values 1.02 | locus YNR049C, strain mso1, hits give low values 1.03 | locus YOR001W, strain rrp6, hits give low values 0.928 | locus YOR070C, strain gyp1, hits give low values 1.01 | locus YOR080W, strain dia2, hits give low values 1.01 | locus YOR083W, strain WHI5, hits give low values 0.976 | locus YOR106W, strain vam3, hits give low values 1.02 | locus YOR231W, strain MKK1, hits give low values 1.02 | locus YOR265W, strain rbl2, hits give low values 1.01 | locus YOR270C, strain vph1, hits give low values 1.05 | locus YOR290C, strain snf2, hits give low values 1.06 | locus YPL051W, strain arl3, hits give low values 1.06 | locus YPL078C, strain atp4, hits give low values 1.05 | locus YPL106C, strain sse1, hits give low values 1.04 | locus YPL240C, strain hsp82, hits give low values 1 | locus YPL256C, strain CLN2, hits give low values 1.06
